tested on: PPARg:RXRa DBDmut IVT, anti-RXR (DBD mutation: RXRa K156A/R161A, NR concentration 270 nM, RXRa partner concentration 90 nM); experiment: PBM binding z-score (relative to random genomic background probes); higher = stronger binding; sequences stand for … in GC…GCGATTGACAGCGTAGAATGAAGG
Summary of the method: (§1)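 On custom Agilent 4×180K arrays, double-stranded probes with 34-nt variable regions carried direct-repeat seeds, single-nucleotide variants, half-site ablations or random human genomic background. Ligand-free nuclear receptor dimers were applied for 1 h, and binding was read with antibodies against each partner (one per run). Binding z-scores come from regression-normalized fluorescence, with the random background probes as reference.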

| Sequence | PBM binding z-score |
| --- | --- |
| ATCGAAAGGTAGACGAGGTGAGTATACACCGTTT | 0.012 |
| CAGCCTAGGTCAGGGCCGGTATAGGAGGAACGTT | 0.942 |
| CAAACTAGGTCAAGAGGTCGAAGTCCGCTTCCCG | 8.31 |
| TAGCCTAGGTCATTGGGGCAGTATAGTACGCATC | 3 |
| CGAACTAGGTCATTGACAGGACAGTGAATAGTAA | 8.1 |
| AGATGTAGGTTACATCCGGGTCATTCAGGCTATG | 7 |
| CAAACTAGGTCAAAGAGGTCAAAGTCCGTGCGTA | 8.36 |
| CATACAGGGTCAGCTAGGCCAGGGTAGGGACGGC | 0.462 |
| GCTTACGGGTCGAAGGTTATAGCATGAATAGAAT | 0.529 |
| CCTATTGGGCCACGAAAGGTCATTGATTCAGTGA | 4.26 |
| CCCACTGGGCCAAAGGTCATTGATTCCAATGCTC | 4.77 |
| CCGACTGGGGCAAAAGTTACCATACTCAGTACGA | 4.08 |
| ACTAGCAGGCCAAGTTTGGGTCACTCTAACAAAG | 0.86 |
| CGAACTAAGTCAGAACAGGACAGTGAAGGATGAT | 0.607 |
| ACAGACAGTTGATGAAGGTAACTCAGGCTATCAT | -0.364 |
| ATCTCTAGGTAACCAAGTTCAGTGGATGCCGAAC | 3.66 |
| CAAACTAGGTCACCGGAAGGTCAAGGTCCGCATG | 8.67 |
| CCTTACGGGTCACTGACAGTTTATAGCATTTGGA | 3.68 |
| AGGCAAAGTTCAGGACGAGGTAACGTAAAGCACG | -0.11 |
| CGTCCAAGGCCAGCAGGTCAGTGAAAGCGACGTG | 0.153 |

| Sequence | PBM binding z-score |
| --- | --- |
| ATCTCTAGGTAAGACTCAGTGCAGTGAAGAACGC | 1.64 |
| CCGACTGGGGCATAAGGTTAACATAAGCCAGCCC | 3.23 |
| CCTAGCAGGCCAGGGTCACTCATGCATTTCGCTT | -0.158 |
| CAAACTAGGTCAAGAGGTCATAGTCCGCTTCCCG | 8.3 |
| ATCTCTAGGTAAGAGTCAGTTCAGTGAAGAACGC | 1.76 |
| GGAACGAGGGCGAGTTGATAGCAGAGTTTGATGG | 0.699 |
| CGTCAATGTTCAAGGTAACGTAACAGAAAGCAGC | -0.165 |
| CCTACTGGGCCAAGGGCATTGATCAGTCAAAGCA | 2.73 |
| ATATGTCGGTTATCGGGTCATTCAGTTTGCGCAT | 3.75 |
| GCTAGCAGGCCATTTGGGTCACTCAGTGACGGGC | 1.94 |
| CATTACGGGTCAAGGTTATAGCACGGGTGGTACG | 3.5 |
| TCTCGGAGGACACGAAAGGTCATAGCTCGACATC | 2.17 |
| CCGGACAGGTGAAAGGTAACTCAGTCTGGTACGC | 1.68 |
| CCAGACAGGTGAGAAGGTAACTTAGCCTCGATTA | 0.936 |
| TCGAGTAGGTTAGTCGGGGCATTCAACCAACATA | 2.51 |
| CCTTGCAGGCCAATCTGGGTCACTCAAGGCTTGA | 4.87 |
| CTCGAAAGGTCGGTTGAGGTGAGTACACGGATAA | 0.186 |
| CCTGCTAGGTCGATGGTCAGCTAAAGCAGCTCGC | 0.713 |
| CCTCGGAGGACAGAAGGTCAGGGCTGTCCGCTTT | -0.131 |
| CCTACTGGGCCAAGGTCAATGATCAGTCAAAGCA | 3.63 |

tested on: PPARg:RXRa IVT, anti-PPARg (NR concentration 270 nM, RXRa partner concentration 90 nM); experiment: as above
Summary of the method: as §1

| Sequence | PBM binding z-score |
| --- | --- |
| ATCGAAAGGTAGACGAGGTGAGTATACACCGTTT | 0.628 |
| CAGCCTAGGTCAGGGCCGGTATAGGAGGAACGTT | 1.52 |
| CAAACTAGGTCAAGAGGTCGAAGTCCGCTTCCCG | 7.97 |
| TAGCCTAGGTCATTGGGGCAGTATAGTACGCATC | 4.45 |
| CGAACTAGGTCATTGACAGGACAGTGAATAGTAA | 8.32 |
| AGATGTAGGTTACATCCGGGTCATTCAGGCTATG | 7.07 |
| CAAACTAGGTCAAAGAGGTCAAAGTCCGTGCGTA | 8.45 |
| CATACAGGGTCAGCTAGGCCAGGGTAGGGACGGC | 2.48 |
| GCTTACGGGTCGAAGGTTATAGCATGAATAGAAT | 2.66 |
| CCTATTGGGCCACGAAAGGTCATTGATTCAGTGA | 4.09 |
| CCCACTGGGCCAAAGGTCATTGATTCCAATGCTC | 6.2 |
| CCGACTGGGGCAAAAGTTACCATACTCAGTACGA | 3.59 |
| ACTAGCAGGCCAAGTTTGGGTCACTCTAACAAAG | 1.15 |
| CGAACTAAGTCAGAACAGGACAGTGAAGGATGAT | 0.0567 |
| ACAGACAGTTGATGAAGGTAACTCAGGCTATCAT | -0.0113 |
| ATCTCTAGGTAACCAAGTTCAGTGGATGCCGAAC | 2.83 |
| CAAACTAGGTCACCGGAAGGTCAAGGTCCGCATG | 8.88 |
| CCTTACGGGTCACTGACAGTTTATAGCATTTGGA | 3.57 |
| AGGCAAAGTTCAGGACGAGGTAACGTAAAGCACG | 1.19 |
| CGTCCAAGGCCAGCAGGTCAGTGAAAGCGACGTG | -0.0441 |

| Sequence | PBM binding z-score |
| --- | --- |
| ATCTCTAGGTAAGACTCAGTGCAGTGAAGAACGC | 0.686 |
| CCGACTGGGGCATAAGGTTAACATAAGCCAGCCC | 3.36 |
| CCTAGCAGGCCAGGGTCACTCATGCATTTCGCTT | 1.27 |
| CAAACTAGGTCAAGAGGTCATAGTCCGCTTCCCG | 8.47 |
| ATCTCTAGGTAAGAGTCAGTTCAGTGAAGAACGC | 1.41 |
| GGAACGAGGGCGAGTTGATAGCAGAGTTTGATGG | -0.0712 |
| CGTCAATGTTCAAGGTAACGTAACAGAAAGCAGC | 0.397 |
| CCTACTGGGCCAAGGGCATTGATCAGTCAAAGCA | 3.65 |
| ATATGTCGGTTATCGGGTCATTCAGTTTGCGCAT | 4.28 |
| GCTAGCAGGCCATTTGGGTCACTCAGTGACGGGC | 2.44 |
| CATTACGGGTCAAGGTTATAGCACGGGTGGTACG | 4.53 |
| TCTCGGAGGACACGAAAGGTCATAGCTCGACATC | 2.14 |
| CCGGACAGGTGAAAGGTAACTCAGTCTGGTACGC | 2.68 |
| CCAGACAGGTGAGAAGGTAACTTAGCCTCGATTA | 0.458 |
| TCGAGTAGGTTAGTCGGGGCATTCAACCAACATA | 2.16 |
| CCTTGCAGGCCAATCTGGGTCACTCAAGGCTTGA | 5.67 |
| CTCGAAAGGTCGGTTGAGGTGAGTACACGGATAA | 0.928 |
| CCTGCTAGGTCGATGGTCAGCTAAAGCAGCTCGC | 0.603 |
| CCTCGGAGGACAGAAGGTCAGGGCTGTCCGCTTT | 0.148 |
| CCTACTGGGCCAAGGTCAATGATCAGTCAAAGCA | 4.57 |
